Measured values reported in PubChem BioAssay (EPA / NIEHS).
Inconclusive results are not listed. Activity calls are given as the source filed them. The calls were made as follows: active = hit-call score of the fitted dose curve at least 0.9, where 1 is the maximum; inconclusive = response in the unintended direction; inactive = score below 0.9.

Biological target: Glucocorticoid receptor (Homo sapiens) (UniProt P04150)
Assay: ATG_GR_TRANS: Attagene TRANS-FACTORIAL HepG2 Assay for human Glucocorticoid Receptor (GR) (AID 2282978);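 also: activators score as hits since higher reporter transcript over DMSO is fitted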
Conditions: HepG2 Attagene TRANS GR reporter, mRNA transcription
Protocol: ATG_TRANS is a cell-based, multiplexed-readout assay that uses HepG2, a human liver cell line, with measurements taken at 24 hours after chemical dosing in a 24-well plate.ATG_GR_TRANS is one of 30 assay component(s) measured or calculated from the ATG_TRANS assay. It is designed to make measurements of mRNA induction, a form of inducible reporter, as detected with fluorescence intensity signals by Reverse transcription polymerase chain reaction (RT-PCR) and Capillary electrophoresis technology.Data from the assay component ATG_GR_TRANS was analyzed into 1 assay endpoint. This assay endpoint, ATG_GR_TRANS, was analyzed in the positive analysis fitting direction relative to DMSO as the negative control and baseline of activity. Using a type of inducible reporter, measures of mRNA for gain-of-signal activity can be used to understand the reporter gene at the transcription factor-level as they relate to the gene NR3C1. Furthermore, this assay endpoint can be referred to as a primary readout, because this assay has produced multiple assay endpoints where this one serves a reporter gene function. To generalize the intended target to other relatable targets, this assay endpoint is annotated to the nuclear receptor intended target family, where the subfamily is steroidal.
Human liver HepG2 cells are transiently transfected with multiple reporter transcription units (MRTUs) in 6-well plates using FuGene 6 reagent (Roche; 3 ml FuGene/1 mg DNA). The MRTU constructs are regulated by a cis-regulating element (promoter). […] A major difference between the CIS and TRANS system is that in CIS activities of endogenous TFs are measured, whereas the TRANS assay evaluates changes in activities of exogenous, chimeric NR-Gal4 proteins. […] At the end of 24 hour incubation, total RNA was isolated using TriZol reagent (Invitrogen). The isolated RNA is then reverse-transcribed using oligo(dT) primer and Mo-MLV reverse transcriptase (Invitrogen) with DNAse I (Ambion) treatment for 30 min. The one-tenth of the produced cDNA was amplified by PCR using Taq DNA polymerase (Invitrogen) and two reporter sequence-specific primers. The PCR products were fluorescently labeled by primer extension with 6-arboxyfluorescein (6-FAM) 5'-labeled reporter sequence-specific primer (2 min at 95 C, 20 s at 68 C and 10 min at 72 C) and these products were digested with 5U of HpaI (New England Biolabs) for 2h at 37 C. The fragments were purified using Qiaquick PCR columns (Qiagen), analyzed on an ABI 3130xL genetic analyzer (Applied Biosystems) with peak positions identified by using a set of X-rhodamine (ROX)-labeled MapMarker1000 molecular weight standards (BioVentures). The raw capillary electrophoresis data was processed using Attagraph software (Attagene).

Sequence of Glucocorticoid receptor (Homo sapiens) (P04150 whole entry, looked up): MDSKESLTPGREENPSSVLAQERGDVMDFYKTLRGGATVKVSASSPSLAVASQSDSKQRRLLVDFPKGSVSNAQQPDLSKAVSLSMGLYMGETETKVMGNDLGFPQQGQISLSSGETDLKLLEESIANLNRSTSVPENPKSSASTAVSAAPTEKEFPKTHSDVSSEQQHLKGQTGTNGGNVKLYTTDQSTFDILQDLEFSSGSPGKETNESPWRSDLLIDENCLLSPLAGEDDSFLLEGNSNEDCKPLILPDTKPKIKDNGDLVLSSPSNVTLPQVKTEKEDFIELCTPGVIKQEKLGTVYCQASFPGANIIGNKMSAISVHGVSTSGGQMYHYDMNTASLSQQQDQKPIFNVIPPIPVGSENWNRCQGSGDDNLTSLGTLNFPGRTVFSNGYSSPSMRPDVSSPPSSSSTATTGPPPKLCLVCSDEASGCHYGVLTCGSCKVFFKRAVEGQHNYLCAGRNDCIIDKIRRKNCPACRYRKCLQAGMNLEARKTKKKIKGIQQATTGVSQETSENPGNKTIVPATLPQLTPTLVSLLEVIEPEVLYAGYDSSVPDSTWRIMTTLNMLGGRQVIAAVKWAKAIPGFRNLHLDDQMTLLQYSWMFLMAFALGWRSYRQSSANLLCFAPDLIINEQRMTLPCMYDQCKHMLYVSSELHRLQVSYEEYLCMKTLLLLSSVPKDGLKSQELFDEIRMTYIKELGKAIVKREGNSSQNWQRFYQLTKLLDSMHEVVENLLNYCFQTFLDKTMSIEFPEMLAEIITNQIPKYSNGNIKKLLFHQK

Compound | outcome | AC50
CCCSC(=O)N(CCC)CCC | inactive | 
Cn1cc(-c2ccccc2)c(=O)c(-c2cccc(C(F)(F)F)c2)c1 | inactive | 
CCC[CH2][Sn]([Cl])([CH2]CCC)[CH2]CCC |  | 1.24 µM (active)
c1ccc2c(c1)oc1ccccc12 | inactive | 
O=[N+]([O-])c1ccc(Oc2ccc(Cl)cc2Cl)cc1 | inactive | 
ClC1=C(Cl)C2(Cl)C3C(Cl)C=CC3C1(Cl)C2(Cl)Cl (stereo not given) | inactive | 
Nc1ccc(N=Nc2ccccc2)cc1 | inactive | 
CO[C@@H]1[C@H](OC(=O)NC(=O)CCl)CC[C@]2(CO2)[C@H]1[C@@]1(C)O[C@@H]1CC=C(C)C | inactive | 
Oc1ccccc1Cl | inactive | 
CCCCOC(=O)c1ccccc1C(=O)OCc1ccccc1 | inactive | 
Clc1ccccc1Cl | inactive | 
CC(C)(O)c1cnn2c(-c3ccc(F)c(-c4c(F)cccc4C#N)c3)cnc2n1 | inactive | 
CN(C)c1ccccc1 | inactive | 
Nc1ccc(Oc2ccc(N)cc2)cc1 | inactive | 
Nc1ccc(Cl)cc1N | inactive | 
[As]#[In] | inactive | 
CC(C)(C)C(O)(CCc1ccc(Cl)cc1)Cn1cncn1 (stereo not given) | inactive | 
Cc1cc(N=Nc2ccccc2C)ccc1N | inactive | 
N#CC(Br)Br | inactive | 
CCC(C)c1ccc(O)cc1 (stereo not given) | inactive | 

Compound | outcome | AC50
O=C(Oc1ccc(Br)cc1)N1CCN2CCC1CC2 | inactive | 
c1ccc(C2CO2)cc1 (stereo not given) | inactive | 
Oc1ccc2ccc3cccc4ccc1c2c34 | inactive | 
O=C(Nc1ccccc1)c1ccccc1I | inactive | 
c1ccc(N=Nc2ccccc2)cc1 | inactive | 
CCCCCCCCCCCCCN1CC(C)OC(C)C1 (stereo not given) | inactive | 
c1ccc(NNc2ccccc2)cc1 | inactive | 
Cc1cccc(N)c1N | inactive | 
Clc1ccc(C(c2ccc(Cl)cc2)C(Cl)(Cl)Cl)cc1 | inactive | 
Clc1ccc(C(c2ccc(Cl)cc2)C(Cl)Cl)cc1 | inactive | 
COP(=S)(OC)SCN1C(=O)c2ccccc2C1=O | inactive | 
CCOC(=O)[C@]1(c2ccccc2)Oc2ccccc2[C@@H]1N | inactive | 
Nc1ccc([N+](=O)[O-])cc1 | inactive | 
Brc1ccc(Oc2ccccc2)cc1 | inactive | 
CCCCCCCCOC(=O)c1ccc(C(=O)OCCCCCCCC)c(C(=O)OCCCCCCCC)c1 | inactive | 
C=CCc1ccc2c(c1)OCO2 | inactive | 
Nc1ccc(Cc2ccc(N)cc2)cc1 | inactive | 
CCCCCOC(=O)c1ccccc1C(=O)OCCCCC | inactive | 
CC(C)COC(=O)c1ccccc1C(=O)OCC(C)C | inactive | 
OCCCl | inactive | 
